Here are results for 30 compounds from PubChem BioAssay (NCI).

SMILES strings stand for the structures. Compounds without any hit were thinned out: in the full panel of roughly 83,000, 20% have a hit.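 Step 1: grow cells in 96-well plates. Step 2: add test compound at a single concentration. Step 3: incubate 48 h. Step 4: record percent growth.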 Values without a mark were called inactive. The source made the active and inactive calls. Rule for the calls: active = growth percent below 10; inactive = the rest.

What all share (assay): NCI-60 one-dose screen, 48 h (100 = growth as untreated, 0 = no growth, -100 = all killed)
Common to all, as to settings: 10 µM unless noted

Test [1] concerns T-47D breast.
For test [2], the system named is BT-549 breast.
Test [3] has as its system MDA-MB-435 melanoma.
Test [4] concerns SW-620 colon.
Test [5] concerns MCF7 breast.
Test [6] relates to HCT-116 colon.
The subject of test [7] is HCC-2998 colon.
For test [8], the system named is KM12 colon.

As for `COc1ccc(C2CC(=O)Oc3c(OC)c4c(c(OC)c32)OCO4)cc1` (stereo not given), the growth in test [1] was 103%; in test [2] it was 87.6%; in test [3], 56.8%; in test [4], 89.7%; in test [5] it was 92.7%; in test [6] it was 96.9%. Also, the growth was 97% in test [7] and 88.1% in test [8].
`COc1cccc2cc(N(C)c3nc(C)nc4c3CCC4)ccc12`: the growth in test [1] is 50.7%; in test [2] it was 1.76% (active); in test [3], -3.22% (active); in test [4], 19.7%; in test [5], 15.1%; in test [6] it was -14.2% (active). Moreover, the figures for the growth in test [7] and in test [8] were 17.5% and 0.0953% (active), respectively.
Turning to `COc1ccc2c(c1)C(c1c[nH]c3ccccc13)(c1c[nH]c3ccccc13)CCO2`, the growth was -6.36% (active) in test [1]; 55.6% in test [2]; 49.9% in test [3]; 61.9% in test [4]; 30.7% in test [5]; 18.8% in test [6]. Also, the growth in test [7] is 72.4%; in test [8] it was 46.2%.
With `CNc1nc2ncc(-c3c(C)noc3C)cc2n1Cc1ccccc1`, the growth in test [1] is 54.1%; in test [2] it was 60.2%; in test [3], 45.7%; in test [4], 71.8%; in test [5], 18.6%; in test [6], 26%. Moreover, the growth was 63.4% in test [7] and 62.1% in test [8].
With `CCN1C(=O)N(CC)C2C1NC(=S)N2/N=C/C=C/c1cccs1` (stereo not given), the growth in test [1] is 66.4%; in test [2] it was 24.1%; in test [3], -26.9% (active); in test [4] it was 25.5%; in test [5], 18.3%; in test [6], 15.1%. Besides, the growth in test [7] was 16.4%; in test [8], 18.5%.
Take `COc1ccc(-c2cc(-c3ccc(Cl)cc3)c(C#N)c(=O)n2CCCCC(=O)NO)cc1`: the growth in test [1] was 83.2%; in test [2] it was 59.8%; in test [3], 91.1%; in test [4] it was 80%; in test [5], 76.7%; in test [6] it was 62.7%. Besides, the growth in test [7] is 84.3%; in test [8] it was 86.9%.
`CCOC(=O)c1cc(C(=O)c2cc(OC)cc(OC)c2)n2ccccc12`: the growth in test [1] is 49.3%; in test [2], 35.7%; in test [3], -4.66% (active); in test [4], 28.2%; in test [5], 22.3%; in test [6] it was 12.2%. For the same compound, the growth in test [7] is 54.7%; in test [8], 24.2%.
For the compound `O=c1ccc2nc(-c3ccccc3)nn(-c3ccccn3)c-2c1`, the growth in test [1] was -40.9% (active); in test [2], 108%; in test [3] it was 94.6%; in test [4], -46.2% (active); in test [5], -37.1% (active); in test [6], 42.7%. Further, the growth was 103% in test [7] and 104% in test [8].
For `CCOC(=O)c1ccc2c(c1)[n+](=O)c(C(C)=O)c(C(F)(F)F)n2[O-]`, the growth in test [1] was -26.1% (active); in test [2], -44.9% (active); in test [3] it was 2.85% (active); in test [4], -0.801% (active); in test [5], -6.41% (active); in test [6] it was -38.9% (active). Further, the growth is -17.1% (active) in test [7] and -85.5% (active) in test [8].
Consider `COc1ccc(C(=O)/C=C/c2ccc(C)cc2)cc1S(N)(=O)=O`, for which the growth in test [1] was 94.1%; in test [2] it was 64.1%; in test [3], 88.3%; in test [4] it was 21.9%; in test [5], 22%; in test [6], 9.96% (active). Also, the growth in test [7] is 99%; in test [8], 44.3%.
Regarding `COc1cc(/C=C2\C(=O)N(CCOc3cc(O)c4c(=O)cc(-c5ccccc5)oc4c3)c3ccccc32)cc(OC)c1O`, the growth was 65.4% in test [1]; 51% in test [2]; -40.2% (active) in test [3]; 22.2% in test [4]; 31% in test [5]; 28.2% in test [6]. In addition, the results for the growth in test [7] and in test [8] were 80% and 51.2%, respectively.
For `Cc1ccc2c(n1)C[C@H](C(C)(C)O)CC[C@H]2C`, the growth is 96.5% in test [1]; 112% in test [2]; 102% in test [3]; 104% in test [4]; 94.6% in test [5]; 97.4% in test [6]. The growth in test [7] was 102%; in test [8], 109%.
For the compound `CC1=C2[C@@H](CC1)[C@]1(C)O[C@@](C(C)C)(C[C@H]1OC(=O)CO)[C@H]2OC(=O)CCCc1ccccc1`, the growth in test [1] is 25.3%; in test [2], 53.3%; in test [3] it was 78.7%; in test [4] it was 77.3%; in test [5], 82.4%; in test [6], 68.7%. For the same compound, the growth in test [7] was 84%; in test [8], 60.9%.
With `CN(C)CCCN(CCC1CCCCC1)CCC1CCCCC1`, the growth in test [1] is -37.6% (active); in test [2], 86%; in test [3] it was -33.2% (active); in test [4], 40.6%; in test [5], -24.1% (active); in test [6] it was 29%. Besides, the growth was -88.1% (active) in test [7] and 12% in test [8].
As to `Oc1cccc2c1NCCC2`, the growth is 22.1% in test [1]; 39.1% in test [2]; 15.4% in test [3]; 19.9% in test [4]; 13.1% in test [5]; 8.94% (active) in test [6]. Besides, the growth is 32.8% in test [7] and 20.7% in test [8].
On to `CN(CCNc1ccc(C(=N)N)cc1)c1ccc(C(=N)N)cc1`, for which the growth in test [1] is 126%; in test [2], 102%; in test [3] it was 92.6%; in test [4] it was 98.6%; in test [5] it was 116%; in test [6], 101%. The growth in test [7] is 99.6%; in test [8] it was 86.2%.
In the case of `CC1=C(C(=O)OCc2ccccc2)C(c2ccc3c(c2)OCO3)n2c(nc3ccccc32)N1` (stereo not given), the growth was 40.9% in test [1]; 50.5% in test [2]; -35.4% (active) in test [3]; 17.6% in test [4]; 20.6% in test [5]; 18.8% in test [6]. Moreover, the values for the growth in test [7] and in test [8] were 56.4% and 17.3%, respectively.
For `COc1ccc(/C=N\NC(=O)c2ccc3nc(-c4ccc(Cl)cc4)[nH]c3c2)cc1`, the growth in test [1] is 23.3%; in test [2] it was 56.9%; in test [3], 68.5%; in test [4], 24.4%; in test [5], 16.7%; in test [6], 19%. Moreover, the growth in test [7] is 51.1%; in test [8] it was 17.3%.
`CCNc1nc(-c2ccc(Cl)c(OC)c2)c(-c2ccnc(NCCNS(=O)(=O)c3ccc(Cl)cc3)n2)s1`: the growth in test [1] is 32.5%; in test [2] it was 5.74% (active); in test [3], 6.21% (active); in test [4], 29.5%; in test [5] it was 6.61% (active); in test [6], 7.13% (active). The figures for the growth in test [7] and in test [8] were 56.3% and 48.8%, respectively.
Regarding `O=C(CNc1ncco1)Nc1ccc(S(=O)(=O)c2ccc(NC(=O)CNc3ncco3)cc2)cc1`, the growth in test [1] was 29.3%; in test [2], 43.9%; in test [3], 3.01% (active); in test [4] it was -82% (active); in test [5] it was 18.9%; in test [6] it was -80.7% (active). The growth in test [7] is 76.4%; in test [8], 94.8%.
Take `C#CCOc1cc(/C=N/Nc2nc(-c3ccc(OC)cc3)cs2)ccc1O`: the growth in test [1] is 61.2%; in test [2], 84.5%; in test [3], 94.7%; in test [4], 94.8%; in test [5], 68.9%; in test [6] it was 76.5%. Moreover, the values for the growth in test [7] and in test [8] were 92.4% and 88.6%, respectively.
For the compound `CN1CCN(Cc2ccc(NC(=O)c3cncc(C#Cc4c(N)ncc5cc(F)ccc45)c3)cc2C(F)(F)F)CC1`, the growth in test [1] is 77%; in test [2], 56.6%; in test [3], 26.4%; in test [4], -53.1% (active); in test [5], -75.9% (active); in test [6], -78.7% (active). Moreover, the growth was 51.4% in test [7] and 5.8% (active) in test [8].
For the compound `O=C(Nc1ccc(Oc2cccc(F)c2)c(Cl)c1)c1cnccn1`, the growth in test [1] was 38.3%; in test [2] it was 59.9%; in test [3] it was -21.2% (active); in test [4], 22.7%; in test [5] it was 17.5%; in test [6], 32%. Moreover, the results for the growth in test [7] and in test [8] were 56.2% and 30.3%, respectively.
Regarding `COc1ccc(NC(=O)CSc2oc(-c3ccccc3)nc2S(=O)(=O)c2ccc(Cl)cc2)c(OC)c1`, the growth in test [1] was 60.5%; in test [2] it was 61.7%; in test [3] it was 86.6%; in test [4] it was 81.7%; in test [5] it was 73.8%; in test [6], 41.6%. The growth is 83.5% in test [7] and 71.9% in test [8].
Take `Cn1ncc(CC(=O)O)c1-n1nnc2cc(Cl)ccc2c1=O`: the growth in test [1] is 102%; in test [2], 102%; in test [3] it was 92.7%; in test [4], 103%; in test [5] it was 110%; in test [6], 99.5%. The growth in test [7] is 107%; in test [8] it was 102%.
Take `COc1ccc(-c2cc(-c3ccc(Nc4nc(Nc5ccc(Cl)cc5)nc(Nc5ccc(Cl)cc5)n4)cc3)no2)cc1`: the growth in test [1] was 70.7%; in test [2], 89.8%; in test [3], 71.3%; in test [4], 88.7%; in test [5] it was 60.6%; in test [6], 53.3%. The growth in test [7] was 11.4%; in test [8], 82%.
Turning to `COc1cc2cc(Oc3ccc(NC(=O)Nc4ccc(F)c(C(F)(F)F)c4)cc3)c(C)nc2cc1OCCN1CCCCC1`, the growth in test [1] is 78.5%; in test [2] it was 85.3%; in test [3], -92.5% (active); in test [4] it was -76.2% (active); in test [5] it was -75% (active); in test [6], -89.8% (active). For the same compound, the results for the growth in test [7] and in test [8] were 96.9% and -79.9% (active), respectively.
On to `O=C(/C=C/c1ccco1)c1ccc(Nc2ccnc3cc(Cl)ccc23)cc1`, for which the growth in test [1] is 83.7%; in test [2], 88.5%; in test [3], 92.5%; in test [4], 86.3%; in test [5], 56.1%; in test [6], 33.7%. Moreover, the growth in test [7] was 60.7%; in test [8], 80.2%.
As to `N#Cc1c(-c2ccc(F)cc2)cc(-c2cccc(Cl)c2)[nH]c1=O`, the growth in test [1] was 59.9%; in test [2], 54.6%; in test [3], 77.1%; in test [4], 104%; in test [5], 54.5%; in test [6], 67.1%. In addition, the growth is 94.2% in test [7] and 56.1% in test [8].
As to `COc1cc2nc3cc([N+](=O)[O-])ccc3c(NCCCNCCO)c2cc1OC`, the growth was -30.1% (active) in test [1]; -73.4% (active) in test [2]; -100% (active) in test [3]; -25% (active) in test [4]; -28.5% (active) in test [5]; -33.7% (active) in test [6]. Further, the figures for the growth in test [7] and in test [8] were -47.9% (active) and -33.6% (active), respectively.
